Compounds with a hit are over-represented: about 7.5% of the library has one in this group of screens.
KinaseGlo FLuc: Counterscreen for Luciferase (Kinase-Glo TM) Inhibition | Luciferin 4-monooxygenase (Photuris pensylvanica), Q27757 | 0.28% of 200,000 active | Potency, µM (titrated, usually from 38.3 µM), without a hit: at the highest dose activity change, negative = inhibition, actives largely listed as inhibitors | Kinase-Glo luciferase, ATP luminescence, 8 min; further: on the % scale 0 is the no-effect control and ±100 the full control effect; nearly all actives have a fitted effect of over 60% in size
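Recombinant Kinase-Glo luciferase, 10 uM ATP (linear range), luciferin; imidazole pH 7.2 / KCl / MgCl2 / Tween / BSA buffer; 8 min RT; luminescence.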
ELG1 genotoxic: qHTS screen for small molecules that induce genotoxicity in human embryonic kidney (HEK293T) cells expressing luciferase-tagged ELG1; HEK293T ELG1-luciferase reporter, luminescence, 16 h; Potency, µM (titrated, usually from 46 µM), inactives show at the highest dose activity change, positive = activation, hits mostly activators; 1.3% of 330,000 active; further: % of control where 0% means no effect; nearly all actives have a fitted effect of over 60% in size
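Reporter readout depends on ELG1 protein level, which increases with genetic stress. After 16 hr compound exposure at 37 °C, luciferase activity was quantified using ONE-Glo.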
NPC1 prom act: qHTS Assay for NPC1 Promoter Activators; Huh7 NPC1 promoter luciferase reporter, 24 h; Potency, µM (highest dose often 9.22 µM), for inactives: top-dose activation, hits mostly activators; 2.4% of 320,000 active; further: % of control where 0% means no effect; nearly all actives have a fitted effect of over 60% in size
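Huh7 reporter cells (NPC1 promoter driving luciferase) are dosed with compound for 24 h at 37 °C, 5% CO2; luciferase detection reagent is then added and luminescence measured after 10 min at ambient temperature.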
Rab9 promoter act: qHTS Assay for Rab9 Promoter Activators. Huh7 Rab9 promoter-luciferase reporter, luminescence, 24 h. Potency, µM (top dose mostly 9.22 µM), inactives show at the highest dose activation, negative = inhibition, actives largely listed as activators. 2.8% of 320,000 active. AID 485297, 2010; further: % of control where 0% means no effect; nearly all actives have a fitted effect of over 60% in size
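Cells were plated at 1500 per well in reduced-serum medium with 10% FBS and left 2 h. Compound in DMSO was then added for 24 h at 37 °C. Reporter signal was read by luminescence after 10 min with luciferase detection reagent.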
FLuc counter: qHTS profiling assay for firefly luciferase inhibitor/activator using purifed enzyme and Km concentrations of substrates (counterscreen for miR-21 project). Luciferin 4-monooxygenase (Photinus pyralis), P08659. purified FLuc, Km substrates, luminescence inhibition. Potency, µM (doses to about 57.5 µM), inactives show at the top dose activity change, negative = inhibition, most hits filed as inhibitors. 6.9% of 360,000 active. AID 588342, 2011;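 further: plate controls were vehicle for no effect and reference inhibitor for full effect; nearly all actives have a fitted effect of over 55% in size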
Target sequence (P08659 whole entry, looked up): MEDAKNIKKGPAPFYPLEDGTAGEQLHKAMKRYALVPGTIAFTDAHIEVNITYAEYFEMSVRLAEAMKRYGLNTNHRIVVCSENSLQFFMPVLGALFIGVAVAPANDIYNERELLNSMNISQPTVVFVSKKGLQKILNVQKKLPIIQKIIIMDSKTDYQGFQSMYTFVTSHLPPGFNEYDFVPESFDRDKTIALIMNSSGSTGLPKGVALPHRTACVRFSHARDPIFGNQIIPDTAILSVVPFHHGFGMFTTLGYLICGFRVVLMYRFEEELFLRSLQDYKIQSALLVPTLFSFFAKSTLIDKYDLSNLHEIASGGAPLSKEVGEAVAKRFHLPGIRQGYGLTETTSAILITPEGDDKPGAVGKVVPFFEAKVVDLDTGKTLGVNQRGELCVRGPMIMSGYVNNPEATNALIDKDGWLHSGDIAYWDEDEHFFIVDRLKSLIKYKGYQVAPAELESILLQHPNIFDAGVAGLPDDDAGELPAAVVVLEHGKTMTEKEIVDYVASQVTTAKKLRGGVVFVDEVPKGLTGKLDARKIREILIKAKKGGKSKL
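Biochemical qHTS of compounds, final roughly 60 µM downward over six points, against 10 nM purified firefly luciferase using Km concentrations of substrates (10 uM D-luciferin, 10 uM ATP) in Tris acetate pH 7.5 buffer; luminescence output.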
SMN2 splice up: qHTS Assay for Enhancers of SMN2 Splice Variant Expression | 2.8% of 210,000 active | HEK293 SMN2-luciferase splicing reporter, luminescence, 30-36 h | Potency, µM (doses to about 46.1 µM), for inactives: top-dose activity change, positive = activation, most hits filed as activators | AID 1458, 2008; further: % of control where 0% means no effect; nearly all actives have a fitted effect of over 55% in size
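qHTS luciferase splicing reporter: luminescence rises when SMN2 exon 7 is included in transfected HEK293 cells. Compound exposure lasted 30-36 h at 37C, with 4.5 mM final sodium butyrate as control, followed by a ONE-Glo read.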
Active calls of the source: *. The call rests on the fitted dose curve; in most records, active means well fitted curve in the direction sought with a large enough effect; inconclusive means small, poorly fitted or top-dose-only effect, or another doubt; inactive means no such curve, though single readings can be large; an effect the other way counts as inactive or inconclusive. Potency means the concentration at half of the fitted maximal effect.

Results for CC(C)(C)c1csc(NC(=O)c2cccs2)n1 ?
KinaseGlo FLuc: 0%; ELG1 genotoxic: inconclusive; NPC1 prom act: 3.2µM*; Rab9 promoter act: 3.5µM*; FLuc counter: 11µM*

Results for O=C(CN(Cc1ccco1)C(=O)CNS(=O)(=O)c1ccccc1)NCc1ccc(F)cc1 ?
KinaseGlo FLuc: 1%; ELG1 genotoxic: 18µM*; NPC1 prom act: 16%; Rab9 promoter act: 20%; FLuc counter: 6%; SMN2 splice up: -5%

Results for C/C(=N\NC(=O)c1ccccc1O)c1cccc(NC(=O)c2ccccc2)c1 ?
ELG1 genotoxic: 2%; NPC1 prom act: 25%; Rab9 promoter act: 11%; FLuc counter: 11µM*

Results for CCN(CC)C(=O)CSc1nnc(COc2cccc(C)c2)n1C ?
KinaseGlo FLuc: 2%; ELG1 genotoxic: 0%; NPC1 prom act: -1%; Rab9 promoter act: 3%; FLuc counter: 1%; SMN2 splice up: 1%

How did CC(=O)Nc1cccc(NC(=O)c2ccc(C(=O)Nc3cccc(NC(C)=O)c3)nc2)c1 do in these assays?
KinaseGlo FLuc: -11%; ELG1 genotoxic: 11%; NPC1 prom act: 15%; Rab9 promoter act: 17%; FLuc counter: 3.8µM*; SMN2 splice up: 16%

What do the screens show for `O=C(NNC(=O)c1ccccc1C(=O)O)c1ccc(-c2ccccc2)cc1`?
KinaseGlo FLuc: 0%; ELG1 genotoxic: 2%; NPC1 prom act: -4%; Rab9 promoter act: 1%; FLuc counter: 17µM*; SMN2 splice up: 3%

Results for CC(=O)c1ccc(NC(=O)Nc2ccc(Cl)cc2)cc1 ?
KinaseGlo FLuc: -3%; ELG1 genotoxic: 2.1µM*; NPC1 prom act: 1.4µM*; Rab9 promoter act: 1.4µM*; FLuc counter: 12µM*; SMN2 splice up: 13µM*

How did O=C(O)c1ccc(/C=N/Nc2cccc(C(F)(F)F)c2)cc1 do in these assays?
KinaseGlo FLuc: 0%; ELG1 genotoxic: inconclusive; NPC1 prom act: 2.8µM*; Rab9 promoter act: 2.5µM*; FLuc counter: 21µM*; SMN2 splice up: 10µM*

What do the screens show for `Cc1cccc(NC(=O)CSc2nnc(-c3n[nH]c4ccccc34)o2)c1`?
KinaseGlo FLuc: 3%; ELG1 genotoxic: 7%; NPC1 prom act: 19%; Rab9 promoter act: 23%; FLuc counter: 1%; SMN2 splice up: inconclusive

What do the screens show for `Fc1ccc(-n2nnnc2-c2cnc(-c3cccs3)nc2C(F)(F)F)cc1`?
ELG1 genotoxic: 2%; NPC1 prom act: -2%; Rab9 promoter act: -16%; FLuc counter: 1%

How did COc1ccccc1CNC(=O)Cn1c(=O)ccc2cc(S(=O)(=O)N3CCCC3)ccc21 do in these assays?
FLuc counter: -2%

What do the screens show for `COc1ccccc1NCC(=O)c1ccc(C)c(C)c1`?
ELG1 genotoxic: 0%; NPC1 prom act: 2%; Rab9 promoter act: -1%; FLuc counter: 17µM*

What do the screens show for `COc1ccc(C(=O)Oc2cc(/C=N/NC(N)=S)ccc2OC)cc1`?
KinaseGlo FLuc: -7%; ELG1 genotoxic: 2%; NPC1 prom act: -5%; Rab9 promoter act: -6%; FLuc counter: -13%; SMN2 splice up: 9%

How did CC(=O)c1sc(NC(=O)c2ccccc2C)nc1C do in these assays?
KinaseGlo FLuc: inconclusive; ELG1 genotoxic: inconclusive; NPC1 prom act: 21%; Rab9 promoter act: inconclusive; FLuc counter: inconclusive; SMN2 splice up: 12%

How did COc1cccc(-c2cc(C(=O)Nc3ccc4c(c3)OCO4)no2)c1 do in these assays?
ELG1 genotoxic: inconclusive; NPC1 prom act: 20%; Rab9 promoter act: 17%; FLuc counter: -8%; SMN2 splice up: -5%

Results for CCCc1nnc(NC(=O)c2c(O)c3c([nH]c2=O)CCCC3)s1 ?
KinaseGlo FLuc: 14%; ELG1 genotoxic: 3%; NPC1 prom act: 28%; Rab9 promoter act: inconclusive; FLuc counter: 2%; SMN2 splice up: 11%

How did COc1cc(/C=N\Nc2nc(-c3ccc(C)cc3)c(NC(C)=O)s2)ccc1O do in these assays?
ELG1 genotoxic: 2%; NPC1 prom act: -3%; Rab9 promoter act: 0%; FLuc counter: inconclusive

What do the screens show for `Cc1nc2c(cc1C#N)C(=O)c1ccccc1-2`?
KinaseGlo FLuc: -5%; ELG1 genotoxic: 3%; NPC1 prom act: -2%; Rab9 promoter act: 2%; FLuc counter: 2%; SMN2 splice up: 6%

Results for CN(C)c1ccc(NC(=O)Cn2cc3c(n2)CCCC3)cc1 ?
KinaseGlo FLuc: -3%; ELG1 genotoxic: inconclusive; NPC1 prom act: 9%; Rab9 promoter act: 0%; FLuc counter: 19µM*; SMN2 splice up: -4%

Results for Cc1cccc(C)c1-n1c(C)cc(/C=N/NC(=O)c2ccncc2)c1C ?
KinaseGlo FLuc: -1%; ELG1 genotoxic: 3%; NPC1 prom act: 0%; Rab9 promoter act: 0%; FLuc counter: -23%; SMN2 splice up: 2%

Results for Cc1nn(-c2cccc(C(F)(F)F)c2)c(Cl)c1/C=N/Nc1cccc(C(=O)O)c1 ?
KinaseGlo FLuc: 2%; ELG1 genotoxic: 0.41µM*; NPC1 prom act: 0.11µM*; Rab9 promoter act: 0.1µM*; FLuc counter: 1.5µM*; SMN2 splice up: 0.4µM*

What do the screens show for `O=C(COC(=O)c1ccccc1O)NNC(=O)c1ccc(Br)cc1`?
ELG1 genotoxic: -1%; NPC1 prom act: -2%; Rab9 promoter act: -4%; FLuc counter: -1%

What do the screens show for `Cc1ccc2oc(Nc3nc(C)cc(C)n3)nc2c1`?
KinaseGlo FLuc: 5%; ELG1 genotoxic: 9%; NPC1 prom act: inconclusive; Rab9 promoter act: 3.2µM*; FLuc counter: inconclusive; SMN2 splice up: 4%

How did CCC(=O)Nc1cccc(-c2cn3cccc(C)c3n2)c1 do in these assays?
ELG1 genotoxic: 12%; NPC1 prom act: inconclusive; Rab9 promoter act: inconclusive; FLuc counter: 7.6µM*

Results for O=C(Nc1nc(-c2ccccc2)cs1)c1ccc2c(=O)n3c(nc2c1)CCCCC3 ?
ELG1 genotoxic: -19%; NPC1 prom act: -15%; Rab9 promoter act: -18%; FLuc counter: 12µM*

Results for O=C(Nc1nccs1)c1ccccc1Br ?
ELG1 genotoxic: 7%; NPC1 prom act: 6%; Rab9 promoter act: 27%; FLuc counter: inconclusive

What do the screens show for `Cc1ccc(C)c(NC(=O)Cn2cc(C(=O)C3CCCCC3)c3ccccc32)c1`?
FLuc counter: 0%; SMN2 splice up: 6%

Results for COc1ccc(Nc2nc3c(C)cccc3cc2C#N)c(OC)c1 ?
KinaseGlo FLuc: 3%; ELG1 genotoxic: 12%; NPC1 prom act: -8%; Rab9 promoter act: -9%; FLuc counter: -2%; SMN2 splice up: 20%

Results for Cc1cc(NC(=O)CSc2nc(-c3ccccc3)c(C#N)c(=O)[nH]2)no1 ?
KinaseGlo FLuc: 4%; ELG1 genotoxic: -3%; NPC1 prom act: 1%; Rab9 promoter act: 6%; FLuc counter: -2%; SMN2 splice up: -16%

Screening data as filed in PubChem BioAssay.
